The record followed here is PubChem BioAssay (NCI).

Where “and” joins values, the source holds several entries; their conditions need not be identical. Equal entries are not always repeated. This is part of a sample that, as a whole, favours compounds with a hit. Of some 83,000 tested, about 20% had one in any assay.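 Cell lines were cultured in 96-well plates, exposed to a single compound concentration, and assessed for percent growth 48 hours later.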 Calls of active or inactive are those of the source. The calls were made as follows: active = growth percent below 10; inactive = the rest.

This assay deals with HL-60(TB) leukemia. Description: NCI-60 one-dose screen, 48 h (100 = growth as untreated, 0 = no growth, -100 = all killed). The following applies: 10 µM unless noted.
Turning to `COc1cccc2cc(-c3nc(C4CCC(C(=O)O)CC4)n4ncnc(N)c34)[nH]c12` (stereo unspecified), the growth was 33.3% (inactive).
Turning to `O=C1CCc2c(sc3[nH]c(=S)n(-c4ccc(OC(F)(F)F)cc4)c(=O)c23)C1`, the growth is 39.7% (inactive).
The value for `N#Cc1c(N)[nH]c(S)c1C#N` was 99% (inactive).
In the case of `CCN(CC)c1ccc(/C=C/C(=O)c2ccc(Nc3nc(Nc4ccccc4)nc(Nc4ccccc4)n3)cc2)cc1` it was 45.6% (inactive); in that of `CN(Cc1cc(Cl)cc(Cl)c1O)Cc1cc(Cl)cc(Cl)c1O`, 53.1% (inactive); in that of `Clc1ccc(/C=C/c2ccc3ccccc3n2)cc1`, -14.2% (active) and 77.3% (inactive) and 60.8% (inactive).
As to `O=C(Nc1ccc(Br)cc1)c1cc(Br)ccc1O`, the growth was -18.4% (active) and -60% (active).
In the case of `COc1ccc(-c2nnc3n(C)c(=O)c4ccccc4n23)cc1N` it was -22.8% (active); in that of `Nc1nc(N)c2cc(S(=O)(=O)c3ccccc3)ccc2n1`, 23.2% (inactive) and 20.7% (inactive); in that of `CC(C)C(C)(C)C(=O)C(C)(C)C(C)(C)C`, 135% (inactive).
In the case of `COc1ccc(-c2nc(-c3ccccn3)c(-c3ccccn3)n2CC(C)C)cc1OC1CCCC1`, the growth was -43.5% (active).
`O=C(NO)c1ccc(-n2nc(-c3ccccc3)c3ccccc32)cc1`: the growth was 62.4% (inactive).
As to `Cc1ccc(-n2c(=S)[nH]c3sc4c(c3c2=O)CCC(=O)C4)cc1`, the growth is 4.93% (active).
The value for `C=CC(=O)NCc1ccc(Nc2nccc(-c3ccc(N4CCCC4)c(C#N)c3)n2)cc1` was -12.9% (active); that for `COc1ccc2c(c1)sc1nc(-c3ccccc3)c(-c3ccc(O)c(OC)c3)n12` was 44.2% (inactive); that for `COc1ccc2c(c1)[n+](=O)c(/C=C/C(=O)c1cc(OC)c(OC)c(OC)c1)c(C)n2[O-]` was -49.1% (active).
The value for `COc1cc(-c2cc3ncccc3c3nc(N)c4cccnc4c23)cc(OC)c1OC` was 6.71% (active); that for `COc1cc(-c2nnc(-c3nc(-c4cc(OC)c(OC)c(OC)c4)n4ccccc34)o2)ccc1N` was 64.8% (inactive); that for `Oc1ccc(Cc2ccccc2Cl)c(O)c1` was 97.4% (inactive).
The value for `COc1ccc(/C=C2/C(=O)NC(SCC(=O)N3CCN(c4cc5c(cc4F)c(=O)c(C(=O)O)cn5C4CC4)CC3)=NC2N)cc1OC` (stereo unspecified) was 104% (inactive).
Regarding `CC1=Nc2cnc(Nc3ccc(OCCN4CCCC4)cc3)nc2Nc2ccccc21`, the growth was 76.4% (inactive).
The value for `CCCCCCCCCCCCCC(=O)Oc1ccc[nH]c1=O` was 97.1% (inactive); that for `ClC(Cl)c1nc(-c2cccnc2)n2nc(-c3ccccc3)cc2n1` was 14.2% (inactive).
In the case of `COc1ccc(-c2cn[nH]c2-c2ccc(OC)c(O)c2)cc1` it was 46.1% (inactive); in that of `CCCC(C)OCC(=O)O` (stereo unspecified), 88.8% (inactive).
On to `COc1cc2c(cc1OC)C(C(CCCCCC(CCC(C)C)C1NCCc3cc(OC)c(OC)cc31)CCC(C)C)NCC2` (stereo unspecified), for which the growth was -12.4% (active).
